Screening data deposited in PubChem BioAssay by Broad Institute.
CD40 NFkB inh – CD40 pathway inhibition in BL2 cells; inhibition, % at 10 µM; actives 0.94% (n = 83,000); AID 1053188; BL2 NF-kB luciferase reporter, CD40L-induced, 4 h;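 active means mean inhibition of at least 50% with a set share of replicates also reaching that level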;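 further: 0% = neutral control wells and 100% = IKK inhibitor VII at 50 µM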
* hit, by the source's call; [ ] = another dose, or the depositor's remark. The sample as a whole holds a higher share of hits than the screen did.

SMILES | CD40 NFkB inh
COCC(=O)N1[C@H](C#N)[C@@H](c2ccccc2-c2ccccc2)[C@H]1CO | -1.7[25 µM]
C[C@@H]1CN([C@H](C)CO)C(=O)CCCn2nncc2CO[C@H]1CN(C)Cc1ccc2c(c1)OCCN2C | -11.0[25 µM]
COc1ccc(NC2CCCN(C(=O)C3=NN(C)C(=O)CC3)C2)cc1OC (stereo unspecified) | 2.4
O=C(Nc1ccc(F)cc1)N1CCCCN2[C@H](CO)[C@@H](c3ccc(C#Cc4ccccc4)cc3)[C@H]2C1 | 4.4
O=C(Nc1ccccc1C(=O)NCC1CC1)c1cccs1 | 3.8
COc1ccc(NC2CCCN(C(=O)c3cn(C)c4ccccc34)C2)cc1 (stereo unspecified) | 11.2
CC12C=CC(=O)C=C1CCC1C3CCC(O)(C(=O)CO)C3(C)CC(O)C12F (stereo unspecified) | 27.9
Cc1ccc(-c2cc(C(=O)NCC3(N(C)C)CCCCC3)c3ccccc3n2)o1 | -0.5
O=[N+]([O-])c1ccc(Sc2ccccn2)nc1 | -12.5
COc1ccc(NC(=O)O/N=C/c2c(C)nn(C(C)(C)C)c2C)cc1 | 64.0*
Cc1nc(-c2ccc(F)cc2)c(CC(=O)N(C)CC(=O)Nc2ccccc2Cl)s1 | 53.0*
O=C(NCC1CC1)[C@@H]1[C@@H](CO)[C@@H]2Cn3c(ccc(C4=CCCC4)c3=O)[C@@H]2N1C(=O)C1CC1 | -4.6[25 µM]
CC(=O)Nc1ccc(C=CC=Cc2cccc([N+](=O)[O-])c2)cc1 | -21.8
N#C[C@@H]1[C@H](c2ccc(C#Cc3ccc(F)cc3)cc2)[C@@H](CO)N1C(=O)C1CC1 | 72.5*
Cc1ccc(-c2cc(C(=O)N/N=C/c3c(C)nn(C)c3C)c3ccccc3n2)c(C)c1 | 4.9
Cc1noc(C)c1C(=O)OCC(=O)NCc1ccccc1 | 3.8
C[C@H]1CN([C@@H](C)CO)C(=O)c2ccccc2-c2ccccc2CO[C@H]1CN(C)Cc1ccc(Oc2ccccc2)cc1 | 59.1*[25 µM]
C[C@H](CO)N1C[C@H](C)[C@@H](CN(C)C(=O)Nc2ccccc2C(F)(F)F)OCc2ccccc2-c2c(n(C)c3ccccc23)C1=O | 8.3[25 µM]
COc1ccc(S(=O)(=O)N(C)C[C@@H]2Oc3ccc(NC(=O)Nc4ccc(C(F)(F)F)cc4)cc3C(=O)N([C@H](C)CO)C[C@H]2C)cc1 | 52.7*[25 µM]
Cc1nc(Nc2nc3ccccc3o2)nc(C)c1C | 5.7
COc1ccc(NC(=O)N(C)C[C@H]2OCc3ccccc3-c3c(n(C)c4ccccc34)C(=O)N([C@H](C)CO)C[C@@H]2C)c(OC)c1 | 29.0[25 µM]
Cc1ccc(S(=O)(=O)N[C@@H]2CC[C@@H](CC(=O)NCc3ccncn3)O[C@H]2CO)cc1 | 1.3[25 µM]
O=C(O)COCC(=O)N1CCCN(c2nccc(C(F)(F)F)n2)CC1 | 5.7
Cn1nc(-c2ccc(Cl)cc2)nc2c(=O)n(C)c(=O)nc1-2 | 84.3*
C[C@H](CO)N1C[C@H](C)[C@@H](CN(C)Cc2cccc(C(=O)O)c2)Oc2ncc(C#C[C@@H](C)O)cc2C1=O | -15.7[25 µM]
SMILES | CD40 NFkB inh
CCn1c2ccccc2nc2cc3c(cc21)c(Cl)c(=O)c1ccccc13 | 89.7*
Cc1ccc(S(=O)(=O)N[C@H]2C=C[C@@H](CC(=O)NCc3ccc(Cl)c(Cl)c3)O[C@@H]2CO)cc1 | -14.8[25 µM]
C[C@H](CO)N1C[C@H](C)[C@H](CN(C)Cc2ccc(Oc3ccccc3)cc2)OCc2ccccc2-c2ccccc2C1=O | 57.2*[25 µM]
CN1C(=O)c2cc(NC(=O)Cc3cccs3)ccc2OC[C@H]2O[C@@H](CC(=O)NCc3ccc(-c4ccccc4)cc3)CC[C@H]21 | 4.9[25 µM]
O=C(C1CCOCC1)N1CC(=O)N2[C@H](C1)[C@@H](c1ccc(C#CCc3ccccc3)cc1)[C@@H]2CO | 58.3*[25 µM]
CC1(C)CC(NS(=O)(=O)c2cccc3ccccc23)CC(C)(C)N1 | 5.7
N#C[C@@H]1[C@@H](c2ccc(C#CC3CCCCC3)cc2)[C@@H](CO)N1C(=O)Cc1ccccn1 | 0.8
COc1cccc(C(=O)Nc2ccc3c(c2)C(=O)N(C)C[C@H](OC)[C@@H](C)CN(C(=O)C2CCCC2)[C@H](C)CO3)c1 | 8.1
CCN(CC)CCCNC(=O)c1ccc(S(=O)(=O)Nc2ccc(C)c(C)c2)cc1 | 11.1
N#C[C@H]1[C@@H](c2ccc(C#CC3CC3)cc2)[C@@H](CO)N1C(=O)c1cccc(F)c1 | 2.0
COc1ccc(Br)c(C(=O)NCCC(C)C)c1 | 0.4
N#C[C@H]1[C@@H](c2ccc(C#Cc3ccccc3F)cc2)[C@@H](CO)N1C(=O)C1CCC1 | 7.6
CN1CCc2c(C#N)c(N3CCCCC3)nc(NCc3ccccc3)c2C1 | 35.0*
CCOC(=O)c1nn(-c2ccc(F)cc2)c(=O)cc1OCC(=O)Nc1cccc(C)c1 | 12.5
C[C@H](CO)N1C[C@H](C)[C@@H](CN(C)Cc2ccc(Oc3ccccc3)cc2)Oc2c(NC(=O)c3ccncc3)cccc2C1=O | 34.2
O=C(CCCc1ccccc1)NCCC1=CCCCC1 | -59.7
COc1ccc(S(=O)(=O)N[C@@H]2CC[C@@H](CCNC(=O)CN3CCOCC3)O[C@@H]2CO)cc1 | 5.3
N#C[C@H]1[C@@H](c2ccc(C#Cc3cccc(F)c3)cc2)[C@H](CO)N1C(=O)C1CC1 | -0.9
O=C(C1CCCCC1)N1C[C@@H]2[C@H](c3ccccc31)[C@H](CO)N2CC1CCOCC1 | -8.7[25 µM]
COC(=O)[C@@H](NC(=O)NC1CCCc2ccccc21)C(C)C (stereo partly specified) | 18.3
CC(C)NC(=O)N1[C@H](CO)[C@@H](c2ccccc2)[C@@H]1CN(C)C(=O)c1cccnc1 | -0.1[25 µM]
COC(=O)C1=C(C)NC(C)=C(C(=O)OCCCN2CCC(c3ccccc3)(c3ccccc3)CC2)[C@H]1c1cccc([N+](=O)[O-])c1 | 61.2*[25 µM]
Cc1ccc(-c2cnc3c(c2)C(=O)N([C@@H](C)CO)C[C@@H](C)[C@@H](CN(C)C(=O)CN(C)C)O3)cc1 | 6.8[25 µM]
O=C(Cc1cccs1)N1CCN=C1SCc1cccc(F)c1 | 2.3
CCCCC(=O)Nc1ccccc1C(C)C | 14.6
SMILES | CD40 NFkB inh
COC(=O)c1ccc(OC(=O)CCS(=O)(=O)c2ccc(C)cc2)cc1 | -2.8
c1ccc2c(-c3nc4ccccc4[nH]3)cccc2c1 | -2.5
CC(C)CCC(CCNCc1ccccn1)c1ccc2c(c1)OCO2 (stereo unspecified) | 15.1
CCCN(C)C[C@H]1OCc2cnnn2CCCC(=O)N([C@@H](C)CO)C[C@@H]1C | -9.9[25 µM]
CCC(=O)N1C[C@H](O)COC[C@@H]2O[C@@H](CC(=O)NC)CC[C@H]21 | 0.2[25 µM]
O=C(C[C@H]1CC[C@H]2NC[C@H](O)COC[C@@H]2O1)NCCc1ccncc1 | -2.9[25 µM]
O=C(c1ccco1)N1CCN(c2ccc([N+](=O)[O-])c(N3CCOCC3)c2)CC1 | 7.6
Cc1noc(C)c1NC(=O)N(C)C[C@@H]1OCCCC[C@@H](C)Oc2ccc(NC(=O)Nc3ccc(C(F)(F)F)cc3)cc2C(=O)N([C@H](C)CO)C[C@H]1C | 60.1*[25 µM]
C[C@H](NC(=O)C[C@@H]1CC[C@@H]2[C@H](COC[C@@H](O)CN2C(=O)Nc2cccc(Cl)c2)O1)c1ccccc1 | 30.4[25 µM]
CC(=O)[C@H]1CCC2C3CC=C4C[C@@H](O)CC[C@]4(C)C3CC[C@@]21C (stereo partly specified) | 4.2
O=C(C1CCCC1)N1CC(=O)N2[C@@H](CO)[C@H](c3ccc(C#CCc4ccccc4)cc3)[C@@H]2C1 | 92.8*
O=C1c2cccnc2C(=O)N1C1CCCCC1 | 8.3
Cc1ccc(S(=O)(=O)CS(=O)(=O)c2ccc(C)cc2)cc1 | 1.6
O=C(COC(=O)CCN1C(=O)c2cccc([N+](=O)[O-])c2C1=O)NCc1ccccc1 | 5.6
CC1(C)C(=O)N=C2c3ccccc3C(=O)C(=O)C21 (stereo unspecified) | 90.8*[25 µM]
CC(=O)N1[C@H](CNC(=O)CN2CCOCC2)[C@H](c2ccccc2)[C@@H]1CO | 4.1
CC(=O)OCC=C1CCC2C3CCC4=CC(=O)CCC4(C)C3C(O)CC12C (stereo unspecified) | 6.9
